Test results reported in PubChem BioAssay AID1159580 (chemical genetic matrix, 2015).
Screen size: about 5,500 compounds; about 2,000 (36%) were called active. Roughly 18% stayed inconclusive and do not appear here. The list shows a part of the results. A number with no mark means an inactive call. Rule as the data show it: active = normalized growth mostly below about 0.91 (no sharp cut-off); inconclusive = no clear call, values can overlap the other calls; inactive = mostly above about 0.92.

Test: chemical genetic growth profiling, strain panel (AID 1159580);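 also: tested at 20 µM; growth read once vehicle control cultures reached saturation at 30 °C; 1 = growth at the plate median or of vehicle wells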
Conditions: S. cerevisiae deletion strains, growth OD
[1] = locus YAL040C, strain CLN3, stronger effect = lower value
[2] = locus YCL061C, strain MRC1 (second series), stronger effect = lower value
[3] = locus YDR363W, strain ESC2, stronger effect = lower value
[4] = locus YER002W, strain NOP16, stronger effect = lower value
[5] = locus YNL175C, strain NOP13, stronger effect = lower value
[6] = locus YNL197C, strain WHI3, stronger effect = lower value
[7] = locus YNL224C, strain SQS1, stronger effect = lower value
[8] = locus YOR083W, strain WHI5 (second series), stronger effect = lower value

Structure (SMILES)	normalized growth [1]	normalized growth [2]	normalized growth [3]	normalized growth [4]	normalized growth (locus YGR078C, strain PAC10, stronger effect = lower value)	normalized growth (locus YNL128W, strain TEP1, stronger effect = lower value)	normalized growth [5]	normalized growth [6]	normalized growth [7]	normalized growth [8]	normalized growth (locus YPL241C, strain CIN2, stronger effect = lower value)	normalized growth (locus YMR263W, strain SAP30, stronger effect = lower value)	normalized growth (locus YMR307W, strain GAS1, stronger effect = lower value)	normalized growth (locus YNL153C, strain GIM3, stronger effect = lower value)	normalized growth (locus YNL322C, strain KRE1, stronger effect = lower value)
C[N+]1(C)CCN(c2ccccc2)CC1	0.873 (active)	1	1.04	0.961	1	0.997	0.974	0.958	1	0.979	1				
C[N+]1(C)CCC(OC(=O)C(c2ccccc2)c2ccccc2)CC1	1.08	0.992	0.956	0.999			1.01	1.03	1.01	1.02		0.987	0.988	1.01	0.915
